According to PubChem BioAssay (NCATS):
“And” between values parts separate entries of the source, which are not always exact repeats. Equal entries are not always repeated. Results filed as inconclusive are left out. The source made the active and inactive calls. Calls follow the shape of the dose curve; as a rule, active = well fitted curve in the direction sought with a large enough effect; inconclusive = small, poorly fitted or top-dose-only effect, or another doubt; inactive = no such curve, though single readings can be large; an effect the other way counts as inactive or inconclusive.

Columns and labels:
[1] = Viability qHTS for spleen associated tyrosine kinase inhibitor (SYKi) naive MV4-11 cells (AID 1963823); conditions: MV4-11 AML viability, CellTiter-Glo luminescence, 72 h; series mostly up to 45 µM; also: nearly all actives have a fitted effect of over 40% in size
How it was run: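 CellTiter-Glo luminescence, 10 min room-temperature incubation, gave viability. Cells: naive MV4-11 (500/well), treated 72 hr at 37 C, 5% CO2.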

[2] = Viability qHTS for spleen associated tyrosine kinase inhibitor (SYKi) drug resistant MV4-11 cells (AID 1963824); conditions: SYKi-resistant MV4-11 viability, CellTiter-Glo, 72 h; series mostly up to 45 µM; also: nearly all actives have a fitted effect of over 35% in size
How it was run: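 CellTiter-Glo luminescence, read 10 min after reagent addition, reports viability after a 72 hr compound exposure. Cells are an MV4-11 line made resistant to SYK inhibition, seeded at 500 per well onto compound-containing plates.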

[3] = Cellular viability qHTS for adrenocortical cancer (ACC) cell line SW-13 (AID 1963989); conditions: SW-13 ACC cells viability, CellTiter-Glo, 48 h; activity (max response): hits give low values; also: nearly all actives have a fitted effect of over 65% in size;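 as to activity (max response): cells grown in serum-free medium with ITS supplement; % is scaled to controls: 0 for no effect and ±100 for the full control effect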
How it was run: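 SW-13 cells in ITS-supplemented serum-free DMEM were plated overnight, then exposed for 48 h at 37C to compound titrations (up to 46 uM final). Viability was read by CellTiter-Glo luminescence; four-parameter logistic fits gave IC50 and efficacy.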

[4] = Cellular viability qHTS for adrenocortical cancer (ACC) cell line NCI-H295R (AID 1963990); conditions: CellTiter-Glo ATP luminescence, 48 h; series mostly up to 46.1 µM; also: nearly all actives have a fitted effect of over 60% in size
How it was run: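 Luminescent ATP read-out (CellTiter-Glo, 20 min RT) after 48 h drug exposure of NCI-H295R cells; a titration up to 46 uM final. Data normalized to doxorubicin (100% inhibition) and DMSO (0%); 4-parameter fit gives IC50, max response.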
Potency is read from the fitted curve at half-maximal effect.

CCCC1(CCC)CCC2(CCN(CCCN(CC)CC)C2)CC1
active: Potency [1] 2350 nM | Potency [2] 2.31 µM | Potency [3] 3.55 µM | Potency [4] 6.31 µM

CC(=O)[C@]1(O)Cc2c(O)c3c(c(O)c2[C@@H](O[C@H]2C[C@H](N)[C@H](O)[C@H](C)O2)C1)C(=O)c1ccccc1C3=O
active: Potency [1] 75 nM | Potency [2] 119 nM and 83.3 nM | Potency [3] 46.1 nM and 2 µM | Potency [4] 1.84 µM and 2.24 µM

CC1=C(CO)C(=O)O[C@@H]([C@@H](C)[C@H]2CC[C@H]3[C@@H]4C[C@H]5O[C@]56[C@@H](O)C=CC(=O)[C@]6(C)[C@H]4CC[C@]23C)C1
active: Potency [1] 296 nM | Potency [2] 317 nM and 263 nM | Potency [3] 1.58 µM | Potency [4] 0.447 µM

O=C(O)/C(S)=C/c1ccc(I)cc1
inactive: Potency [1] | Potency [2] | activity (max response) [3] 9.8% | Potency [4]

C/C=C/c1ccc(O)c(OC)c1
inactive: Potency [1] | Potency [2] | activity (max response) [3] 1.66% | Potency [4]

Oc1cc(O)c2c(c1)O[C@H](c1ccc(O)c(O)c1)[C@H](O)C2
inactive: Potency [1] | Potency [2] | activity (max response) [3] 11.2% | Potency [4]

N#Cc1cc(NC(=O)C(=O)O)c(Cl)c(NC(=O)C(=O)O)c1
inactive: Potency [1] | Potency [2] | activity (max response) [3] 14% | Potency [4]

CCNC(=O)NCc1cccc(Cl)c1
inactive: Potency [1] | Potency [2] | activity (max response) [3] -4.81% | Potency [4]

C[C@@H](O[C@H]1OCCN(Cc2n[nH]c(=O)[nH]2)[C@@H]1c1ccc(F)cc1)c1cc(C(F)(F)F)cc(C(F)(F)F)c1
active: Potency [1] 16600 nM | Potency [2] 16.6 µM | Potency [3] 22.4 µM | Potency [4] 25.1 µM

COc1ccc(S(=O)(=O)N(CCO)c2ccccc2CN(C)C/C=C/c2ccc(Cl)cc2)cc1
active: Potency [1] 4680 nM | Potency [2] 4.68 µM | Potency [3] 10 µM | Potency [4] 12.6 µM

CC1=NN(c2ccc(C(=O)O)cc2)C(=O)/C1=C/c1ccc(-c2cc(C)c(C)cc2[N+](=O)[O-])o1
active: Potency [1] 16600 nM | Potency [2] 18.6 µM
inactive: activity (max response) [3] 11.6% | Potency [4]

NC(=O)c1ccccc1Nc1ccnc(Nc2cccc(O)c2)n1
active: Potency [1] 372 nM | Potency [2] 0.326 µM | Potency [3] 17.8 µM | Potency [4] 12.6 µM

Cn1cncc1C(N)(c1ccc(Cl)cc1)c1ccc2c(c1)c(-c1cccc(Cl)c1)cc(=O)n2C (stereo not given)
active: Potency [1] 1050 nM | Potency [2] 1.86 µM | Potency [3] 6.31 µM | Potency [4] 3.55 µM

CC(=O)c1ccc(O)c(C(N)=O)c1
inactive: Potency [1] | Potency [2] | activity (max response) [3] 17.1% | Potency [4]

CC1=C(C(=O)O)N2C(=O)[C@@H](NC(=O)[C@H](N)c3ccc(O)cc3)[C@H]2SC1
inactive: Potency [1] | Potency [2] | activity (max response) [3] 8.09% | Potency [4]

COc1cccc(Nc2ncnn3ccc(CN4CC[C@@H](N)[C@H](O)C4)c23)c1
active: Potency [1] 41.1 nM | Potency [2] 0.184 µM | Potency [3] 0.316 µM
inactive: Potency [4]

CCOCCOC(=O)/C=C/c1ccc(OC)cc1
inactive: Potency [1] | Potency [2] | activity (max response) [3] -3.52% | Potency [4]

C[C@H](O)C(=O)Nc1c(I)c(C(=O)NC(CO)CO)c(I)c(C(=O)NC(CO)CO)c1I
inactive: Potency [1] | Potency [2] | activity (max response) [3] 10.3% | Potency [4]

CC(C)COC(=O)c1ccc(N)cc1
inactive: Potency [1] | Potency [2] | activity (max response) [3] 4.68% | Potency [4]

CCO[C@@H]1OC(=O)C[C@@H]1NC(=O)[C@@H]1CCCN2C(=O)CC[C@H](NC(=O)c3nccc4ccccc34)C(=O)N12
inactive: Potency [1] | Potency [2] | activity (max response) [3] -8.71% | Potency [4]

CC(=O)O[C@]1(C(C)=O)CC[C@H]2[C@@H]3C[C@H](C)C4=CC(=O)CC[C@]4(C)[C@H]3CC[C@@]21C
inactive: activity (max response) [3] -20.8% | Potency [4]
active: Potency [1] 8.41 µM and 13.2 µM | Potency [2] 9.44 µM and 13.2 µM

C=C1C[C@H]2C=Nc3cc(OCCCOc4cc5c(cc4OC)C(=O)N4CC(=C)C[C@H]4C=N5)c(OC)cc3C(=O)N2C1
active: Potency [3] 0.01 µM | Potency [4] 0.1 µM
inactive: Potency [1] | Potency [2]

O=C(CCc1ccc(O)cc1)c1c(O)cc(O)cc1O[C@@H]1O[C@H](CO)[C@@H](O)[C@H](O)[C@H]1O
inactive: Potency [1] | Potency [2] | activity (max response) [3] 0.618% | Potency [4]

Cc1ccc2cc(-c3c(C)ccc(C(=O)c4c(-c5ccccc5)n(C)n(-c5ccccc5)c4=O)c3N)ccc2n1
active: Potency [1] 4610 nM | Potency [2] 9.34 µM
inactive: activity (max response) [3] -12.9% | Potency [4]

C[C@@H](O)[C@@H](C)Oc1nc(Nc2ccc(S(=N)(=O)C3CC3)cc2)ncc1C(F)(F)F (stereo not given in full)
active: Potency [1] 3320 nM | Potency [2] 11.8 µM
inactive: activity (max response) [3] 4.29% | Potency [4]

NS(=O)(=O)c1cc2c(cc1C(F)(F)F)NC(Cc1ccccc1)NS2(=O)=O (stereo not given)
inactive: Potency [1] | Potency [2] | activity (max response) [3] 1.49% | Potency [4]

CCCCCCCCCCCCCCCC(=O)NCCO
inactive: Potency [1] | Potency [2] | activity (max response) [3] 3.88% | Potency [4]

CCCCNc1ncc2c(-c3ccc(CN4CCN(C)CC4)cc3)cn(C3CCC(O)CC3)c2n1 (stereo not given)
active: Potency [1] 10.5 nM | Potency [2] 11.6 nM and 20.9 nM | Potency [3] 11.2 µM | Potency [4] 6.31 µM

C[C@@H](Oc1ccc2[nH]nc(/C=C/c3cnn(CCO)c3)c2c1)c1c(Cl)cncc1Cl
active: Potency [1] 23.5 nM | Potency [2] 0.0525 µM | Potency [3] 3.98 µM | Potency [4] 5.01 µM

CCOc1nc2cccc(C(=O)O)c2n1Cc1ccc(-c2ccccc2-c2nn[nH]n2)cc1
inactive: Potency [1] | Potency [2] | activity (max response) [3] 10.5% | Potency [4]

CC(C)c1cc(CNc2nc(Nc3cc(C4CC4)[nH]n3)cc(N3CCN(C)CC3)n2)on1
active: Potency [1] 25.9 nM | Potency [2] 0.0231 µM | Potency [3] 3.98 µM | Potency [4] 1.58 µM

CC(C(=O)O)c1ccc2c(c1)[nH]c1ccc(Cl)cc12 (stereo not given)
inactive: Potency [1] | Potency [2] | activity (max response) [3] -19.1% | Potency [4]

Cc1ccc(S(=O)(=O)Nc2cc(C(F)(F)F)ccc2C(=O)Nc2nc(-c3ccccc3)cs2)cc1
active: Potency [1] 2950 nM | Potency [2] 2.95 µM | Potency [3] 2.24 µM | Potency [4] 2.51 µM

CCCNC(C)(C)COC(=O)c1ccccc1
inactive: Potency [1] | Potency [2] | activity (max response) [3] -2.6% | Potency [4]

O=C(Nc1nc2cccc(-c3ccc(CN4CCS(=O)(=O)CC4)cc3)n2n1)C1CC1
active: Potency [1] 2.59 µM and 5.25 µM | Potency [2] 2.91 µM and 7.42 µM | Potency [3] 25.1 µM | Potency [4] 28.2 µM

Cn1cc(-c2c[nH]c3ncnc(N4CCOCC4)c23)cn1
inactive: activity (max response) [3] 0.0559% | Potency [4]
active: Potency [1] 13200 nM | Potency [2] 14.8 µM

COc1cccc2c1C(=O)c1c(O)c3c(c(O)c1C2=O)C[C@@](O)(C(=O)CO)C[C@@H]3O[C@H]1C[C@H](N)[C@H](O[C@@H]2CCCCO2)[C@H](C)O1
active: Potency [1] 750 nM | Potency [2] 3.35 µM | Potency [3] 0.731 µM | Potency [4] 3.66 µM

FC(F)(F)c1ccc(Nc2nc(-c3c(C(F)(F)F)nc4ccccn34)cs2)cc1
active: Potency [1] 184 nM | Potency [2] 0.13 µM | Potency [3] 0.282 µM | Potency [4] 0.316 µM

CCN1/C(=C/C(C)=O)Sc2ccc(OC)cc21
active: Potency [1] 9200 nM | Potency [2] 8.2 µM
inactive: activity (max response) [3] 3.06% | Potency [4]

CCN1C(=O)N2Cc3cc(OC)cc(OC)c3[C@@H](C)C=C2C12CCN(Cc1cc(C)cc(C)c1)CC2
active: Potency [1] 18600 nM | Potency [2] 14.8 µM | Potency [3] 28.2 µM | Potency [4] 25.1 µM

Cc1[nH]c2ccccc2c1CCNCc1ccc(/C=C/C(=O)NO)cc1
active: Potency [1] 29.5 nM | Potency [2] 0.0263 µM | Potency [3] 0.251 µM | Potency [4] 0.112 µM

Cc1c(NC(=O)OCC2COCCN2)cn2ncnc(Nc3ccc4c(cnn4Cc4cccc(F)c4)c3)c12 (stereo not given)
active: Potency [1] 4.61 µM and 16.6 µM | Potency [2] 5.8 µM and 16.6 µM | Potency [3] 22.4 µM | Potency [4] 31.6 µM

CCC1(c2cnc[nH]2)Cc2ccccc2C1
inactive: Potency [1] | Potency [2] | activity (max response) [3] -4.6% | Potency [4]

Nc1c2c(nc3c1CCC3)CCCC2
inactive: Potency [1] | Potency [2] | activity (max response) [3] -9.88% | Potency [4]

COc1cc(OC)c(/C=C/S(=O)(=O)Cc2ccc(OC)c(OP(=O)(O)O)c2)c(OC)c1
active: Potency [1] 11.8 nM | Potency [2] 0.0148 µM | Potency [3] 0.0398 µM | Potency [4] 0.0282 µM

CCOC(=O)c1cc(=O)c2c(OCC(COc3cccc4oc(C(=O)OCC)cc(=O)c34)OC(=O)[C@@H](N)CCCCN)cccc2o1
inactive: Potency [1] | Potency [2] | activity (max response) [3] 4.59% | Potency [4]

CC(C)(O)CC[C@@H](O)[C@](C)(O)[C@H]1CC[C@@]2(O)C3=CC(=O)[C@@H]4C[C@@H](O)[C@@H](O)C[C@]4(C)[C@H]3CC[C@]12C
inactive: Potency [1] | Potency [2] | activity (max response) [3] 9.11% | Potency [4]

CCOc1ccc(NS(=O)(=O)c2ccc(N)cc2)nn1
inactive: Potency [1] | Potency [2] | activity (max response) [3] 7.51% | Potency [4]

O=C(O)CCC(=O)Nc1ccc(S(=O)(=O)Nc2nccs2)cc1
inactive: Potency [1] | Potency [2] | activity (max response) [3] -7.1% | Potency [4]

C=CC(=O)N1CC[C@@H](Oc2nc(Nc3ccc(N4CCC(N5CCN(C)CC5)CC4)cc3)c(C(N)=O)nc2CC)C1
active: Potency [1] 32.3 nM | Potency [2] 0.091 µM | Potency [3] 1.43 µM | Potency [4] 7.15 µM
